UHRF1 MBD2 ctr = UHRF1 methylated DNA binding inhibitors, primary screen, counter-screen for MBD2 inhibitor project, biochemical, TR-FRET, human UHRF1, single concentration | 370,000 compounds, 0.75% hits | E3 ubiquitin-protein ligase UHRF1 (Homo sapiens), Q96T88 | inhibition, % at 4.4 µM | UHRF1 binding to methylated oligo; in the data active = inhibition above about 21%;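 note: UHRF1 SRA domain binding a hemimethylated CpG hairpin DNA probe; 0% = median of test compound wells and 100% = reference inhibitor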
MBD2 inh = inhibitors of MBD2 binding to methylated DNA, primary screen, biochemical, TR-FRET, DNA-binding domain, human. inhibition, % at 4.4 µM. MBD2 binding to methylated oligonucleotide. 370,000 compounds, 0.31% hits. AID 686964, 2013; in the data active = inhibition above about 13%
Target sequence (Q9UBB5 whole entry, looked up, the tested form may be a part): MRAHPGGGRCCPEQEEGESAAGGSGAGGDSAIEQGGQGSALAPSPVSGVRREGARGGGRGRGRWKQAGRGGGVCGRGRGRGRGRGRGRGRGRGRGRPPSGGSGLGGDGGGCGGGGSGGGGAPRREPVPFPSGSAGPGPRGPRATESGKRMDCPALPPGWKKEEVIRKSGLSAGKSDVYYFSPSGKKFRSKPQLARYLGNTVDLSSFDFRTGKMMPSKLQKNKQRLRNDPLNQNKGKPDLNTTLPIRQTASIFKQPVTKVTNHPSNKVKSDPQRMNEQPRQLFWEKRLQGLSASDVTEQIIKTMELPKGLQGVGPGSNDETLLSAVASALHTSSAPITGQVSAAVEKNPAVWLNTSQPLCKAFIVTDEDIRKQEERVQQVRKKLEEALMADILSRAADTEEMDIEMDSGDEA
M18AAP inhibitor = PfM18AAP inhibitors, malaria aminopeptidase, primary screen, biochemical, QFRET, recombinant enzyme | H-Glu-NHMec fluorogenic cleavage | inhibition, % at 7.35 µM | 290,000 compounds, 1.2% hits | AID 1822, 2009;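 active = inhibition above the campaign mean inhibition over all tested compounds plus 3 SD, cut at about 28% in these data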;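 note: 0% = plate median of test compound wells and 100% = 2 mM ZnCl2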
PfGluPho inh = PfG6PD enzyme inhibitors, primary screen, biochemical, fluorescence intensity, uHTS | glucose-6-phosphate dehydrogenase-6-phosphogluconolactonase (Plasmodium falciparum 3D7) | PfGluPho enzyme, NADPH resazurin-diaphorase fluorescence | inhibition, % at 20 µM | 350,000 compounds, 0.78% hits;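 active = inhibition reaching at least a set limit at 20 µM in the primary screen, cut at about 59% in these data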;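 note: 0% = DMSO wells with substrate and 100% = DMSO wells lacking glucose-6-phosphate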
PRMT1 inh = PRMT1 methyltransferase inhibitors, primary screen, biochemical, fluorescence polarization; 370,000 compounds, 1.3% hits; recombinant PRMT1, activity-based probe fluorescence polarization; Protein arginine N-methyltransferase 1 (Homo sapiens), Q99873; inhibition, % at 2.79 µM; AID 652257, 2013;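 active = inhibition above about 21% made by adding two undisclosed values, limit read from the data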
PfGluPho conf = PfG6PD inhibitors, hit retest, confirmation, biochemical, fluorescence intensity, single concentration. 2,400 compounds, 34% hits. inhibition, % at 20 µM. recombinant PfGluPho, NADPH-diaphorase-resazurin fluorescence. shares compounds with PfGluPho inh;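 active = inhibition of at least 50% at 20 µM in any single replicate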;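 note: 0% = DMSO with substrate and 100% = DMSO lacking glucose-6-phosphate substrate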
Diaphorase 10uM = diaphorase inhibitors and chemical oxidizers, confirmation, counter-screen for P. falciparum G6PD inhibitor project, biochemical, fluorescence intensity, 10 µM NADPH; AID 504862, 2011; diaphorase-coupled resazurin reduction, NADPH 10 uM; 820 compounds, 39% hits; shares compounds with PfGluPho inh; inhibition, % at 20 µM;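 active = average inhibition reaching 50% or more with the compound at 20 µM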;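 note: resorufin red fluorescence formed as diaphorase reduces resazurin using NADPH; 0% = DMSO with enzyme and 100% = DMSO without enzyme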
Diaphorase 30uM = diaphorase inhibitors and chemical oxidizers, confirmation, counter-screen for P. falciparum G6PD inhibitor project, biochemical, fluorescence intensity, 30 µM NADPH; shares compounds with PfGluPho inh; Diaphorase/resazurin coupled assay, resorufin fluorescence; inhibition, % at 20 µM; 820 compounds, 29% hits; AID 504863, 2011;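 active = inhibition averaging 50% or more, tested at 20 µM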;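 note: 0% = DMSO with enzyme and 100% = DMSO wells lacking diaphorase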
Numbers without * were called inactive; x = not tested or not shown. Most compounds without a hit are left out; they make up all but 3.3% or so of the library.

SMILES	UHRF1 MBD2 ctr	MBD2 inh	M18AAP inhibitor	PfGluPho inh	PRMT1 inh	PfGluPho conf	others
COc1cccc(N(CC(=O)NCCSc2ccccc2)S(C)(=O)=O)c1	5	-3	1	-2	-1	x
O=C(O)c1ccc(N2CC3CC(C2)c2cccc(=O)n2C3)c(NC(=S)Nc2ccc(Cl)cc2Cl)c1 (stereo not drawn)	3	2	19	59*	4	27
O=C(CSc1ncn[nH]1)NCc1ccc(Cl)cc1	1	2	27	2	-6	x
CC(=O)Nc1cccc(NC(=O)c2ccc3[nH]c(C)c(C)c3c2)c1	0	5	0	78*	2	32
CCN(CC)c1ccc(C=Nc2ccccc2C)c(O)c1	5	0	10	59*	6	28
Cc1ccc(C)c(S(=O)(=O)NCCC(=O)N2CCCC(C(N)=O)C2)c1 (stereo not drawn)	-1	-11	x	-12	2	x
O=C(NCc1cccs1)C1CCN(S(=O)(=O)c2cccc3ccccc23)CC1	1	1	x	x	4	x
Cc1ccc(NC2=C/C(=N\S(=O)(=O)c3cccs3)c3ccccc3C2=O)c(C)c1	x	x	-1	102*	x	58*	Diaphorase 10uM=60*;Diaphorase 30uM=57*
COc1ccc(C(C)=O)cc1CC(=O)NCCCn1ccnc1	1	-2	0	1	6	x
Cn1c(CNc2ccccc2F)nc2ccccc21	0	1	x	x	-3	x
COc1cccc(-c2c(C(=O)N/N=C/c3ccc(C)s3)nnn2-c2nonc2N)c1	-2	-3	2	98*	2	50*	Diaphorase 10uM=65*;Diaphorase 30uM=42
COc1ccc(-n2c(SCC(=O)Nc3ccc(S(=O)(=O)Nc4nccs4)cc3)nnc2-c2ccco2)cc1	-3	-4	x	x	-1	x
O=C(NC1CCCC1)N1CCC(c2nc3ccc(Cl)cc3[nH]2)CC1	-4	-2	x	x	-2	x
c1cncc(-c2nn3c(Cn4cnc5ccccc54)nnc3s2)c1	-1	1	11	65*	6	28
O=C(CCC(=O)Nc1ccc(Cl)cc1Cl)N/N=C/c1ccc([N+](=O)[O-])o1	-3	-10	9	62*	24*	45
COc1ccc(/C=C/c2nc3ccccc3n2Cc2ccccc2OC)cc1	-3	-1	1	76*	1	22
CCOc1ccccc1CNc1ccc(O)cc1	17	7	20	74*	19	63*	Diaphorase 10uM=-3;Diaphorase 30uM=-4
CC(=O)C1=C(C)N(CC(C)C)C(=S)NC1c1cccc(Cl)c1 (stereo not drawn)	-2	0	x	x	0	x
COc1ccc(C2CC3(O)CC(C#N)(C(=O)N3)C2(C#N)C#N)cc1 (stereo not drawn)	-2	2	-2	-7	-2	x
CC(=O)Nc1nonc1NC(=O)CSc1ccccn1	0	2	-8	-8	2	x
CCn1c(-c2ccc(OC)c(OC)c2)n[nH]c1=S	0	1	2	15	-4	x
CCOCCCNC(=O)/C(C#N)=C/c1ccc([N+](=O)[O-])o1	5	5	-6	84*	16	74*	Diaphorase 10uM=63*;Diaphorase 30uM=71*
Cc1c(C(=O)N(C)C)sc2nc(-c3ccccn3)[nH]c(=O)c12	8	3	2	9	8	x
COC(=O)C1=C(C)N(C)C(=NCc2ccc3c(c2)OCO3)NC1c1cccc(F)c1 (stereo not drawn)	2	-2	x	x	-6	x
C/C(=N\N(Cc1ccccc1)c1ccccc1)c1ccncc1	2	-3	0	-8	17	x
SMILES	UHRF1 MBD2 ctr	MBD2 inh	M18AAP inhibitor	PfGluPho inh	PRMT1 inh	PfGluPho conf	others
CCOC(=O)CSc1ncnc2c1nnn2-c1ccc(F)cc1	1	6	-3	-4	1	x
CCOC(=O)c1cc(C)[nH]c(=S)c1C#N	-2	-2	-65	74*	16	46
O=C(CCc1ccc(O)cc1)c1c(O)cc(O)cc1O	0	3	x	-31	4	x
COc1ccc(OC)c(NC(=O)CCNS(=O)(=O)c2cc(Br)cnc2N)c1	-1	-1	3	9	-2	x
CCc1cc2c(nc1CC)CCCN2S(=O)(=O)c1ccccc1C	-1	-1	x	x	4	x
c1ccc(Cc2nnc3n2N=C(c2ccccc2)CS3)cc1	0	1	2	61*	2	22
COc1ccc(OC)c(C2CC(=O)N3CN(c4cccc(Cl)c4)CSC3=C2C#N)c1 (stereo not drawn)	1	2	20	56	18	x
Cc1ccc(C=Nc2cccnc2N)cc1	x	x	13	7	x	x
O=C(NC1CCCC1)c1cc2c(ccc3ccccc32)o1	-2	0	0	72*	0	20
Cc1ccc(-c2c(C(=O)N/N=C/c3ccco3)nnn2-c2nonc2N)cc1	0	-2	7	62*	1	46
Cc1ccc(S(=O)(=O)N2CCOCC2)cc1NC(=O)CNCc1ccccc1Cl	0	-5	x	0	3	x
O=C(Nc1ccc(C(O)(C(F)(F)F)C(F)(F)F)cc1)c1ccc(Cl)c([N+](=O)[O-])c1	2	3	9	63*	1	-10
Cc1ccc(S(=O)(=O)N2CCCCC2)cc1NC(=O)COC(=O)C1CC1	0	2	x	-6	3	x
O=C(/C=C/C(Cl)(Cl)Cl)Nc1ccc(Cl)cc1	-1	1	x	96*	3	18
CCc1cc(C(=O)NNC(=S)NCc2ccccc2)cs1	-4	0	7	-3	-3	x
Cc1ccc(S(=O)(=O)NNc2ccccc2)cc1	x	x	-11	65*	x	47*	Diaphorase 10uM=42;Diaphorase 30uM=19

Bioassay records (PubChem)
